Records with an inconclusive call do not appear. The source made the active and inactive calls. The call rests on the fitted dose curve; in most records, active means well fitted curve in the direction sought with a large enough effect; inconclusive means small, poorly fitted or top-dose-only effect, or another doubt; inactive means no such curve, though single readings can be large; an effect the other way counts as inactive or inconclusive.
Experiments:
[1] = Quantitative High-Throughput drug screen in 47 multiple myeloma cell lines against the NCATS MIPE library collection: FR4_PLB cell viability assay (AID 1918924; further: nearly all actives have a fitted effect of over 35% in size)
In short: (§1)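 Relative luminescence from CellTiter-Glo served as the viability signal, referenced to DMSO-treated (100%) and cell-free medium (0%) controls. Treatment lasted 48 hours at 37C with 500 cells per well.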

[2] = Quantitative High-Throughput drug screen in 47 multiple myeloma cell lines against the NCATS MIPE library collection: Delta47_JCRB cell viability assay (AID 1918925; further: nearly all actives have a fitted effect of over 45% in size)
In short: as §1

[3] = Quantitative High-Throughput drug screen in 47 multiple myeloma cell lines against the NCATS MIPE library collection: EJM_DSMZ cell viability assay (AID 1918926; further: nearly all actives have a fitted effect of over 30% in size)
In short: as §1

[4] = Quantitative High-Throughput drug screen in 47 multiple myeloma cell lines against the NCATS MIPE library collection: AMO1_DSMZ cell viability assay (AID 1918927; further: nearly all actives have a fitted effect of over 30% in size)
In short: as §1

[5] = Quantitative High-Throughput drug screen in 47 multiple myeloma cell lines against the NCATS MIPE library collection: ARD_JJKsccE7 cell viability assay (AID 1918929)
In short: as §1

[6] = Quantitative High-Throughput drug screen in 47 multiple myeloma cell lines against the NCATS MIPE library collection: Karpas620_DSMZ cell viability assay (AID 1918959); further: nearly all actives have a fitted effect of over 30% in size
In short: as §1

[7] = Quantitative High-Throughput drug screen in 47 multiple myeloma cell lines against the NCATS MIPE library collection: KMM1_JCRB cell viability assay (AID 1918960); further: nearly all actives have a fitted effect of over 30% in size
In short: (§2)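 Cell viability inhibition in this qHTS is measured via ATP content (CellTiter-Glo) after 48 h drug exposure at 37 °C. Wells hold 500 cells; DMSO-treated wells define 100% and medium-only wells 0%.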

[8] = Quantitative High-Throughput drug screen in 47 multiple myeloma cell lines against the NCATS MIPE library collection: Karpas417_ECACC cell viability assay (AID 1918961); conditions: Karpas417 myeloma viability, CellTiter-Glo ATP luminescence, 48 h; viability (% of DMSO): at 45.8 µM (top of the series)
In short: as §1

[9] = Quantitative High-Throughput drug screen in 47 multiple myeloma cell lines against the NCATS MIPE library collection: KHM11_PLB cell viability assay (AID 1918962); further: nearly all actives have a fitted effect of over 35% in size
In short: as §1

[10] = Quantitative High-Throughput drug screen in 47 multiple myeloma cell lines against the NCATS MIPE library collection: JIM3_ECACC cell viability assay (AID 1918963; further: nearly all actives have a fitted effect of over 35% in size)
In short: as §1

[11] = Quantitative High-Throughput drug screen in 47 multiple myeloma cell lines against the NCATS MIPE library collection: JJN3_DSMZ cell viability assay (AID 1918966; further: nearly all actives have a fitted effect of over 50% in size)
In short: as §1

[12] = Quantitative High-Throughput drug screen in 47 multiple myeloma cell lines against the NCATS MIPE library collection: KMS12PE_JCRB cell viability assay (AID 1918972); further: nearly all actives have a fitted effect of over 30% in size
In short: as §1

[13] = Quantitative High-Throughput drug screen in 47 multiple myeloma cell lines against the NCATS MIPE library collection: ARP1_JJKsccF8 cell viability assay (AID 1918928; further: nearly all actives have a fitted effect of over 40% in size)
In short: as §2

[14] = Quantitative High-Throughput drug screen in 47 multiple myeloma cell lines against the NCATS MIPE library collection: JIM1_ECACC cell viability assay (AID 1918964)
In short: as §1

[15] = Quantitative High-Throughput drug screen in 47 multiple myeloma cell lines against the NCATS MIPE library collection: H1112_PLB cell viability assay (AID 1918967; further: nearly all actives have a fitted effect of over 30% in size)
In short: as §1

[16] = Quantitative High-Throughput drug screen in 47 multiple myeloma cell lines against the NCATS MIPE library collection: Karpas25_ECACC cell viability assay (AID 1918968; further: nearly all actives have a fitted effect of over 35% in size)
In short: as §1

[17] = Quantitative High-Throughput drug screen in 47 multiple myeloma cell lines against the NCATS MIPE library collection: KMS27_JCRB cell viability assay (AID 1918970); conditions: KMS27 myeloma cells, CellTiter-Glo ATP viability, 48 h; viability (% of DMSO): at 45.8 µM (top of the series); further: nearly all actives have a fitted effect of over 30% in size
In short: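 KMS27_JCRB myeloma cells, 500 per well, exposed 48 h at 37 C, 5% CO2 to MIPE 4.0 compounds. Viability from ATP by CellTiter-Glo luminescence, normalized to DMSO (100%) and medium-only (0%) wells.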

[18] = Quantitative High-Throughput drug screen in 47 multiple myeloma cell lines against the NCATS MIPE library collection: KMS12BM_JCRB cell viability assay (AID 1918971); further: nearly all actives have a fitted effect of over 35% in size
In short: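 CellTiter-Glo luminescence (ATP) after 48 h compound exposure, 37C/5% CO2; 500 cells/well; MIPE 4.0 approved/investigational drugs pinned in; DMSO = 100%, media only = 0% viability.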

[19] = Quantitative High-Throughput drug screen in 47 multiple myeloma cell lines against the NCATS MIPE library collection: KMS20_JCRB cell viability assay (AID 1918973); further: nearly all actives have a fitted effect of over 45% in size
In short: as §1

[20] = Quantitative High-Throughput drug screen in 47 multiple myeloma cell lines against the NCATS MIPE library collection: INA6_PLB cell viability assay (AID 1918965; further: nearly all actives have a fitted effect of over 55% in size)
In short: as §1

Measured: Potency
Potency means the concentration at half of the fitted maximal effect.

O[C@@H](COc1cccc2ncccc12)CN1CCN(C2c3ccccc3[C@@H]3[C@H](c4ccccc42)C3(F)F)CC1 (stereo partly specified)
inactive: [4] | [5] | [6] | [7] | [8] | [12]
active: [1] 23.5 µM | [2] 16.6 µM | [3] 23.5 µM | [9] 16.6 µM | [10] 13.2 µM | [11] 14.8 µM

CCCCCOC(=O)Nc1nc(=O)n([C@@H]2O[C@H](C)[C@@H](O)C2O)cc1F (stereo partly specified)
active: [16] 18.7 µM
not listed: [8] | [9] | [20]
inactive: all other assays above

O=C(c1ccc(C(=O)N2CCC(N3CCCC3)CC2)c(Nc2ccccc2)c1)N1CCC(N2CCCC2)CC1
active: [3] 14.8 µM | [13] 5.26 µM
not listed: [5] | [8] | [11] | [14] | [18] | [20]
inactive: all other assays above

COc1ccc2c(c1)CC[C@H]1[C@@H]2CC[C@]2(C)[C@@H](NCCCCCCN3C(=O)C=CC3=O)CC[C@H]12
inactive: [1] | [2] | [3] | [4] | [5] | [6] | [7] | [10] | [15] | [16] | [12]

COc1cc2ncn(-c3cc(OCc4ccccc4S(C)(=O)=O)c(C#N)s3)c2cc1OC
active: [3] 3.72 µM | [15] 3.72 µM
not listed: [8] | [11] | [14] | [16] | [18] | [20]
inactive: all other assays above

COc1cccc(OC)c1-c1cc(C(=O)NC2(C(=O)O)C3CC4CC(C3)CC2C4)nn1-c1ccnc2cc(Cl)ccc12 (stereo unspecified)
not listed: [8] | [11] | [13] | [14] | [15] | [18] | [19] | [20]
inactive: all other assays above

O=C(Nc1ncc(SCCN2CCCC2)s1)[C@]1(c2ccc(S(=O)(=O)C3CC3)cc2)C[C@@H]1C1CCCCC1
active: [1] 18.7 µM | [2] 14.8 µM | [3] 18.7 µM | [4] 8.33 µM | [13] 26.4 µM | [6] 8.33 µM | [8] 10.5 µM | [9] 16.6 µM | [10] 20.9 µM | [14] 6.62 µM | [20] 16.6 µM | [11] 16.6 µM | [16] 18.7 µM | [17] 7.43 µM | [18] 23.5 µM | [12] 5.26 µM

C[C@@H]1C[C@H]2[C@@H]3CCC4=CC(=O)C=C[C@]4(C)[C@@]3(F)[C@@H](O)C[C@]2(C)[C@@]1(O)C(=O)CO
active: [13] 0.0235 µM | [5] 0.0093 µM | [8] 0.0418 µM | [16] 0.0526 µM | [19] 0.418 µM
not listed: [7] | [9] | [18]
inactive: all other assays above

OC1CCC(Nc2ncc3nc(Nc4c(F)cc(F)cc4F)n([C@@H]4CCOC4)c3n2)CC1 (stereo partly specified)
inactive: [1] | [6]
active: [2] 8.33 µM | [3] 0.0012 µM | [4] 16.6 µM | [13] 33.2 µM | [7] 11.8 µM | [14] 16.6 µM | [20] 14.8 µM | [18] 23.5 µM | [12] 18.7 µM

N#CC(c1ccc(Cl)cc1)c1c(Cl)cc(-n2ncc(=O)[nH]c2=O)cc1Cl (stereo unspecified)
inactive: [1]
active: [2] 23.5 µM | [3] 16.6 µM | [4] 5.26 µM | [5] 18.7 µM | [6] 10.5 µM | [7] 5.9 µM | [9] 0.372 µM | [14] 20.9 µM | [20] 23.5 µM | [11] 16.6 µM | [15] 20.9 µM | [16] 8.33 µM | [17] 5.9 µM | [18] 20.9 µM | [12] 13.2 µM

CCCCCCCCCCCCCCCC(=O)O[C@H]1[C@@H](O)[C@@H](O)[C@@H]([C@H](NC(=O)[C@@H]2C[C@@H](CCC)CN2C)[C@H](C)Cl)O[C@@H]1SC
inactive: [1] | [2] | [3] | [4] | [13] | [10] | [14] | [12]
active: [7] 8.33 µM | [15] 18.7 µM | [17] 7.43 µM | [18] 4.69 µM

O=c1[nH]nc(OCCCc2ccc(Cl)cc2)c(NCc2cccnc2)c1Br
active: [1] 16.6 µM | [2] 4.18 µM | [3] 18.7 µM | [4] 7.43 µM | [13] 18.7 µM | [6] 10.5 µM | [7] 18.7 µM | [8] 4.69 µM | [9] 2.96 µM | [10] 8.33 µM | [14] 8.33 µM | [20] 4.69 µM | [11] 20.9 µM | [15] 10.5 µM | [16] 6.62 µM | [17] 7.43 µM | [18] 18.7 µM | [12] 2.64 µM | [19] 1.05 µM

Source: PubChem BioAssay (NCATS)
